# According to paper PMC7862700, “An all-to-all approach to the identification of sequence-specific readers for epigenetic DNA modifications on cytosine”:
# How the values were obtained:
# Test in all cases: DAPPL (digital affinity profiling via proximity ligation, sequencing); 10 mM Tris-HCl pH 7.5, 50 mM NaCl, 1 mM DTT, 4% glycerol, room temperature, 30 min; GST-TFs on glutathione beads, 16-mer random dsDNA library, 0.1% formaldehyde crosslink after washing; high values mean tight binding
# FEV = target: T1, FEV (Homo sapiens, UniProt Q99581 1-238); details: protein: recombinant; tags: N-terminal GST; dsDNA, one strand shown
# T1 sequence: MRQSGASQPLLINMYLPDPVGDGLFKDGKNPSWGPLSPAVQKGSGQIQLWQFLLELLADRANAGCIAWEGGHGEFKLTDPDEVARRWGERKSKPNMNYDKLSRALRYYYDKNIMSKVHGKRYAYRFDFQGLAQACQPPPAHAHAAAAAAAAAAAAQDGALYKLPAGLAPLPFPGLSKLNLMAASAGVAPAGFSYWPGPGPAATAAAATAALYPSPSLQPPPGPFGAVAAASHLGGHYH
# Outline: (§1)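 Binding signal is each hexamer's read frequency for a factor divided by its frequency in the tag-only sample. The factors were GST-fused human transcription factors from yeast, captured on glutathione beads, DNA-barcoded and pooled with that sample. Pools were incubated with 200 nmole of a random double-stranded 16-mer DNA library in Tris/NaCl/DTT/glycerol buffer at room temperature for 30 min, then washed, crosslinked with 0.1% formaldehyde, proximity-ligated with BsaI/T4 ligase (1 h, 37 °C), PCR-amplified and sequenced on an Illumina NextSeq500.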
# ETV5 = ETV5 (Homo sapiens, UniProt P41161 1-510); details: protein: recombinant; tags: N-terminal GST; dsDNA, one strand shown
# Outline: as §1
# HSF1 = HSF1 (Homo sapiens, UniProt Q00613 1-529); details: protein: recombinant; tags: N-terminal GST; chain copies: 3; dsDNA, one strand shown
# Outline: as §1
# SPIC = target: T2, SPIC (Homo sapiens, UniProt Q8N5J4 1-248); details: protein: recombinant; tags: N-terminal GST; dsDNA, one strand shown
# T2 sequence: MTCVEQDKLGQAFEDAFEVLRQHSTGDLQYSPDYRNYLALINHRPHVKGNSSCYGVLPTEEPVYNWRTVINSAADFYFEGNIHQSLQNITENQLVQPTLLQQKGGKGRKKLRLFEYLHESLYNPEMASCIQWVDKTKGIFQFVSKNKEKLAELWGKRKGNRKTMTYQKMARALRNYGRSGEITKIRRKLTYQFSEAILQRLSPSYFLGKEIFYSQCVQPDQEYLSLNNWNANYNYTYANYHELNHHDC
# Outline: as §1
# ELF4 = ELF4 (Homo sapiens, UniProt Q99607 1-663); details: protein: recombinant; tags: N-terminal GST; dsDNA, one strand shown
# Outline: as §1
# ELK4 = target: T3, ELK4 (Homo sapiens, UniProt P28324-2 1-405); details: protein: recombinant; tags: N-terminal GST; dsDNA, one strand shown
# T3 sequence: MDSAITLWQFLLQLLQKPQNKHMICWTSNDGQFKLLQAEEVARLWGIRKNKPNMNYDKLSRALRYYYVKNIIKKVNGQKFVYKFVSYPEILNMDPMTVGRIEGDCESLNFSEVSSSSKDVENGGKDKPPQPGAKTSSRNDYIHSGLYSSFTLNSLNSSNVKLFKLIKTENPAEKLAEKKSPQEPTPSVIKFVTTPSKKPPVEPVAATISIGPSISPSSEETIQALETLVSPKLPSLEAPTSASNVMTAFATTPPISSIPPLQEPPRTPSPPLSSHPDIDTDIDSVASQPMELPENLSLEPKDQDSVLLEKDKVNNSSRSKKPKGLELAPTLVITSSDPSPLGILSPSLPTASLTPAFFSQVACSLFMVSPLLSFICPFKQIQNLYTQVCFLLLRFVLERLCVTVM
# Outline: as §1
# ETV2 = target: T4, ETV2 (Homo sapiens, UniProt O00321 1-342); details: protein: recombinant; tags: N-terminal GST; dsDNA, one strand shown
# T4 sequence: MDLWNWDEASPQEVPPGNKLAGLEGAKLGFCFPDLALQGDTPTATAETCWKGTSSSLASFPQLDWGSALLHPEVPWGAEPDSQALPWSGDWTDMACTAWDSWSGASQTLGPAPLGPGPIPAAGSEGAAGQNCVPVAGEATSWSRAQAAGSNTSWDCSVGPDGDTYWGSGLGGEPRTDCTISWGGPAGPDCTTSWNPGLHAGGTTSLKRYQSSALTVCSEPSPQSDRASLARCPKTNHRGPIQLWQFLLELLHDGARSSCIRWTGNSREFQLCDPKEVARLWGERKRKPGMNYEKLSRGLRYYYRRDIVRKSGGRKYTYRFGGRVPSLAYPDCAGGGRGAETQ
# Outline: as §1
# ELF3 = target: T5, ELF3 (Homo sapiens, UniProt P78545 1-371); details: protein: recombinant; tags: N-terminal GST; dsDNA, one strand shown
# T5 sequence: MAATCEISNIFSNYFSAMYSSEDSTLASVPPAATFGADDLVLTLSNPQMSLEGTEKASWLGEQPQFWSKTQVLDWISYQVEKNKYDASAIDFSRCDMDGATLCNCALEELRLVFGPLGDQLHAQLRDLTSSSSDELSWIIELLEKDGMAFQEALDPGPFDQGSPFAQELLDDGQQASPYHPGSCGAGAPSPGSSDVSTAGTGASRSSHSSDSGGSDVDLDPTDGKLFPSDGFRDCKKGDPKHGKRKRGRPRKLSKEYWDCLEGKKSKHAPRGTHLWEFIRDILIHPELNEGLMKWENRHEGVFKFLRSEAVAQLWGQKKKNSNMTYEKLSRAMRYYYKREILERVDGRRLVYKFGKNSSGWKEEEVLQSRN
# Outline: as §1
# CRX = CRX (Homo sapiens, UniProt O43186 1-299); details: protein: recombinant; tags: N-terminal GST; dsDNA, one strand shown
# Outline: as §1
# ETV1 = ETV1 (Homo sapiens, UniProt P50549 1-477); details: protein: recombinant; tags: N-terminal GST; dsDNA, one strand shown
# Outline: as §1
# ERF = target: T6, ERF (Homo sapiens, UniProt P50548 1-548); details: protein: recombinant; tags: N-terminal GST; dsDNA, one strand shown
# T6 sequence: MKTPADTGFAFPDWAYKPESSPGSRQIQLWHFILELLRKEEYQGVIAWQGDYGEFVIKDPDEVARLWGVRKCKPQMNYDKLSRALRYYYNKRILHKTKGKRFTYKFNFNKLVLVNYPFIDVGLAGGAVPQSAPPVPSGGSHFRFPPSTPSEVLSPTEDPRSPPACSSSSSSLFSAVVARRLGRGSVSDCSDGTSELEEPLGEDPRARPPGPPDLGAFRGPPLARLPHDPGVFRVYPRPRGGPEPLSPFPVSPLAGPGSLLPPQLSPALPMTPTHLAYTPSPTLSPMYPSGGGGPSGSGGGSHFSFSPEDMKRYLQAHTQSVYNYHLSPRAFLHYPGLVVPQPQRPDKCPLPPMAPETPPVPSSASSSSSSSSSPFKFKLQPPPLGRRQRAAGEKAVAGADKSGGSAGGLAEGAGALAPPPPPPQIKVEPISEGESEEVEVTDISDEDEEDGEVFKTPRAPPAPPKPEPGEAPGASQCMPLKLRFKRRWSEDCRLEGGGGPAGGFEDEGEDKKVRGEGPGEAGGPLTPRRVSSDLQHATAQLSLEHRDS
# Outline: as §1
# ETV3L = target: T7, ETV3L (Homo sapiens, UniProt Q6ZN32 1-361); details: protein: recombinant; tags: N-terminal GST; dsDNA, one strand shown
# T7 sequence: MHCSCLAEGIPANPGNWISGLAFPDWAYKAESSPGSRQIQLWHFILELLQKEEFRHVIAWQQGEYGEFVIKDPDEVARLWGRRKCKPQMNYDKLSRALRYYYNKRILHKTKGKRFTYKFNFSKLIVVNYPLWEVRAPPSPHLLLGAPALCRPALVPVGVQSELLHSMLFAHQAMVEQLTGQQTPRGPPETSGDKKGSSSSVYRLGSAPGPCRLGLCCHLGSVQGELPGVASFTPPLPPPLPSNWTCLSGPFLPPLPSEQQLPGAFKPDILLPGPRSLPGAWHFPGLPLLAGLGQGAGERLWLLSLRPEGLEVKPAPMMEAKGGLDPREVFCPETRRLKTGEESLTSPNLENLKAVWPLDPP
# Outline: as §1
# ETS2 = target: T8, ETS2 (Homo sapiens, UniProt P15036 1-469); details: protein: recombinant; tags: N-terminal GST; dsDNA, one strand shown
# T8 sequence: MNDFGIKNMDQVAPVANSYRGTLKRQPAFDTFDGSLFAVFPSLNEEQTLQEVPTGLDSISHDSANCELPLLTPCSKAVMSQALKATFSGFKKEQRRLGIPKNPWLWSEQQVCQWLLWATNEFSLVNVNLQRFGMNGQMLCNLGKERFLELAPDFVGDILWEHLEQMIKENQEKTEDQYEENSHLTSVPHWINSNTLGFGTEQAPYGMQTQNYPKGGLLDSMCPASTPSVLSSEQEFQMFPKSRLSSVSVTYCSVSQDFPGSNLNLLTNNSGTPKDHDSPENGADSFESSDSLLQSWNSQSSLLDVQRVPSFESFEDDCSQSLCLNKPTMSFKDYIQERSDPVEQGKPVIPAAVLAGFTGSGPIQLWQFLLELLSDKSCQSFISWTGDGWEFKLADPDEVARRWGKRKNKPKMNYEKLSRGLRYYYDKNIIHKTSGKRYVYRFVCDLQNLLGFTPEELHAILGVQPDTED
# Outline: as §1
# SPDEF = target: T9, SPDEF (Homo sapiens, UniProt O95238 1-335); details: protein: recombinant; tags: N-terminal GST; dsDNA, one strand shown
# T9 sequence: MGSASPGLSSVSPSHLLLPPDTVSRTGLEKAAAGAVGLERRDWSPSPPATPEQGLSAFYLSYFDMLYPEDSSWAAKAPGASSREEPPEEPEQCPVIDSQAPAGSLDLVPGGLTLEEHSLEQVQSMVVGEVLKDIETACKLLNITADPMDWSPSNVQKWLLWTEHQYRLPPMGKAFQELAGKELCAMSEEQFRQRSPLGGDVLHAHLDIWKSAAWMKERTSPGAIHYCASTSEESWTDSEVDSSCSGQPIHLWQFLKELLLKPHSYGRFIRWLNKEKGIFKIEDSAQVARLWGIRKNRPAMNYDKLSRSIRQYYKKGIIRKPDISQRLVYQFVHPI
# Outline: as §1
# ETV7 = target: T10, ETV7 (Homo sapiens, UniProt Q9Y603 1-341); details: protein: recombinant; tags: N-terminal GST; dsDNA, one strand shown
# T10 sequence: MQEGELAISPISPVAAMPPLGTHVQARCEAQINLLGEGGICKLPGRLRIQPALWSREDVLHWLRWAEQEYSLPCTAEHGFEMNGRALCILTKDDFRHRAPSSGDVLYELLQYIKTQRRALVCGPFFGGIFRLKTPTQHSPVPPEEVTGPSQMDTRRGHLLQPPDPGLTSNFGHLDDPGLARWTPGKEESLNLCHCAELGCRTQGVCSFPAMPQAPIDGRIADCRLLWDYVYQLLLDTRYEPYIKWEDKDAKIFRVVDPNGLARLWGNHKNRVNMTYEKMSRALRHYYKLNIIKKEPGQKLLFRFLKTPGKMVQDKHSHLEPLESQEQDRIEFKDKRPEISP
# Outline: as §1
# ELF5 = target: T11, ELF5 (Homo sapiens, UniProt Q9UKW6-2 1-255); details: protein: recombinant; tags: N-terminal GST; dsDNA, one strand shown
# T11 sequence: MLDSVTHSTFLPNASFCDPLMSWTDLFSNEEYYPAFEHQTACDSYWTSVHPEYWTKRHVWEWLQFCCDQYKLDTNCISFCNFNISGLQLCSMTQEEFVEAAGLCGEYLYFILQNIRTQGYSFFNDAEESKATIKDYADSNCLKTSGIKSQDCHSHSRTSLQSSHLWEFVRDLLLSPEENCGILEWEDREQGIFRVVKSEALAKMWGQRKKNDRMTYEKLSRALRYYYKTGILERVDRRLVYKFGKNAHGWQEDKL
# Outline: as §1
# ETV3 = target: T12, ETV3 (Homo sapiens, UniProt P41162-2 1-143); details: protein: recombinant; tags: N-terminal GST; dsDNA, one strand shown
# T12 sequence: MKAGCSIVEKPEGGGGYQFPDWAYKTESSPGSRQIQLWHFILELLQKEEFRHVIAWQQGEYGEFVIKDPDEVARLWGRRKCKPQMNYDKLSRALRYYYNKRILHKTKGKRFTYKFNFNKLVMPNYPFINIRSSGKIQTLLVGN
# Outline: as §1
# ETV6 = ETV6 (Homo sapiens, UniProt P41212 1-452); details: protein: recombinant; tags: N-terminal GST; dsDNA, one strand shown
# Outline: as §1
# Chain of ETV1 (P50549 whole entry): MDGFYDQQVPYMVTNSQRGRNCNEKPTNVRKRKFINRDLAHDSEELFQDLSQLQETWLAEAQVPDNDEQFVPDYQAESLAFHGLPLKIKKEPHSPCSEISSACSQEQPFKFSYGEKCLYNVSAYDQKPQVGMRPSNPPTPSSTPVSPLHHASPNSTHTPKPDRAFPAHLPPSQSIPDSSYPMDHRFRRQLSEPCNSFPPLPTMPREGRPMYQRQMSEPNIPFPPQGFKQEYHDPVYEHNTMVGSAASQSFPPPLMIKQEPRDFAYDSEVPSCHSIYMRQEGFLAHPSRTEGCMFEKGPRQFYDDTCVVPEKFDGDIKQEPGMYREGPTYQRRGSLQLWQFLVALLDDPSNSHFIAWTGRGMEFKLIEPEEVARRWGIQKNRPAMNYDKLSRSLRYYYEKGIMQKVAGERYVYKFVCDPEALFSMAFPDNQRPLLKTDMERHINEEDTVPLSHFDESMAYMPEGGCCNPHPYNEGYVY
# Chain of ETV5 (P41161 whole entry): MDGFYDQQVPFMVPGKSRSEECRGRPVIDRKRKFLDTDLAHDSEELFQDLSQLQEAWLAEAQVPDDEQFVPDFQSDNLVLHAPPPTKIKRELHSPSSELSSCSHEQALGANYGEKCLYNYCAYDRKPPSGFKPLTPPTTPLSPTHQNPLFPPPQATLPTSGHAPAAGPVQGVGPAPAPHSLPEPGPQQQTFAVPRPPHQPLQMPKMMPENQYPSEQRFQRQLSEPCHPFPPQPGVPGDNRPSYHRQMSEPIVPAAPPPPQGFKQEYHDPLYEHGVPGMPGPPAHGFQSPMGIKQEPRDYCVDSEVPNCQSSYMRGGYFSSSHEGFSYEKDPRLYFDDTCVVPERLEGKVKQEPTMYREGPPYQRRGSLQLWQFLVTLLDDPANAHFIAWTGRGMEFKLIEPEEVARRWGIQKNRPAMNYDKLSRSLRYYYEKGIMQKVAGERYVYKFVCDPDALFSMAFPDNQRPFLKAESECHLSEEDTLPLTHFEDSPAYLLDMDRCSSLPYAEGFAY
# Chain of CRX (O43186 whole entry): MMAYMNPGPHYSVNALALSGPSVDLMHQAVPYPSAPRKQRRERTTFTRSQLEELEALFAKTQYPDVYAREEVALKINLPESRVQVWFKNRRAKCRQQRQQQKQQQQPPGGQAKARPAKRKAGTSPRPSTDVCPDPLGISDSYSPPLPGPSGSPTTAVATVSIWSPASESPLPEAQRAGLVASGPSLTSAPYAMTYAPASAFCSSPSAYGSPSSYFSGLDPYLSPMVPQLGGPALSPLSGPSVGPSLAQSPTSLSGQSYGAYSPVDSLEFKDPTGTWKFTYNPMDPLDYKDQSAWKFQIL
# Chain of ELF4 (Q99607 whole entry): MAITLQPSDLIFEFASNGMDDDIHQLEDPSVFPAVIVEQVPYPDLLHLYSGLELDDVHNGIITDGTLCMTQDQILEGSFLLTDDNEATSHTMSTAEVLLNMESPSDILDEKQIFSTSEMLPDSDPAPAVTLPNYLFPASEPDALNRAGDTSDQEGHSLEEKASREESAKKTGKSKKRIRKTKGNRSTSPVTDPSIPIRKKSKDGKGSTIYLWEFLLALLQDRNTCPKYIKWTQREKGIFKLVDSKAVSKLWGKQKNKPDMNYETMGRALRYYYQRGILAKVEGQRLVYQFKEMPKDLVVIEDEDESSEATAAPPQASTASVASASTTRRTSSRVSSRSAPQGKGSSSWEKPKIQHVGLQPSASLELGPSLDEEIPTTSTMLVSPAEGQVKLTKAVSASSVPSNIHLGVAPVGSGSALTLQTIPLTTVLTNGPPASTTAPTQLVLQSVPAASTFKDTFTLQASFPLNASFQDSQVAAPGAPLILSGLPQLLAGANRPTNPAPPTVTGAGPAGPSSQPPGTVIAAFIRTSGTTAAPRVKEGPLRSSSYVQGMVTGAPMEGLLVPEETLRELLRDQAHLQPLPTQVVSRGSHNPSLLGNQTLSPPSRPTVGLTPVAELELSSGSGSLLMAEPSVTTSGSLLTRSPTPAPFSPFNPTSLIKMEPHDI
# Chain of HSF1 (Q00613 whole entry): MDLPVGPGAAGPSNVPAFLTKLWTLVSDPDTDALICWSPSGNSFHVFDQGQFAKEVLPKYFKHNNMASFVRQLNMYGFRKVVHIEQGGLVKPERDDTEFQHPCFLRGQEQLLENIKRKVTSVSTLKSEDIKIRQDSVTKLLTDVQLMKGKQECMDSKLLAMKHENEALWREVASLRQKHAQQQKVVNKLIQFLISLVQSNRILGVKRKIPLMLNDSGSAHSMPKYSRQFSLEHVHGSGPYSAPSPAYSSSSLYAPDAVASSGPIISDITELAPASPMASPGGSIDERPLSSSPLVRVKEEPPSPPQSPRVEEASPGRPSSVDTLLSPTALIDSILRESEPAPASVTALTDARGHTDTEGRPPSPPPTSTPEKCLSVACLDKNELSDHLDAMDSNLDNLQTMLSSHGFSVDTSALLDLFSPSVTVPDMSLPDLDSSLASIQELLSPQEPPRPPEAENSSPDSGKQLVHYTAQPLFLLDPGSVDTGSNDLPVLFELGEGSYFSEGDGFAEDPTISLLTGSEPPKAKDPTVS
# Chain of ETV6 (P41212 whole entry): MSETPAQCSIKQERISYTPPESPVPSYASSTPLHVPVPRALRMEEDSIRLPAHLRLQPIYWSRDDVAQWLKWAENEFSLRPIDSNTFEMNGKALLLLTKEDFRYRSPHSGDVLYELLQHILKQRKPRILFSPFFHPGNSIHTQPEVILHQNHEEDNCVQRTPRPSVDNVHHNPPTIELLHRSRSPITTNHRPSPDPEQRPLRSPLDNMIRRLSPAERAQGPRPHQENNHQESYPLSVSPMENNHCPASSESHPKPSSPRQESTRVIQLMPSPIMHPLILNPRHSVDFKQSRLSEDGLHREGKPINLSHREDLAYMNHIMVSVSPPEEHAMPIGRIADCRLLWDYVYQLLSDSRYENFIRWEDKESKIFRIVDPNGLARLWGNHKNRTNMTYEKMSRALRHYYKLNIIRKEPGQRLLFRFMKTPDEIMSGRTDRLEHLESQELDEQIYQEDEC
sequence,measurement,setting,value
ATGAAC,binding signal,FEV,"1.26 fold enrichment (6-mer frequency, TF over GST control)"
same,binding signal,ETV5,"1.29 fold enrichment (6-mer frequency, TF over GST control)"
same,binding signal,HSF1,"1.21 fold enrichment (6-mer frequency, TF over GST control)"
same,binding signal,SPIC,"1.39 fold enrichment (6-mer frequency, TF over GST control)"
same,binding signal,ELF4,"1.36 fold enrichment (6-mer frequency, TF over GST control)"
same,binding signal,ELK4,"1.31 fold enrichment (6-mer frequency, TF over GST control)"
same,binding signal,ETV2,"1.11 fold enrichment (6-mer frequency, TF over GST control)"
same,binding signal,ELF3,"1.38 fold enrichment (6-mer frequency, TF over GST control)"
same,binding signal,CRX,"1.13 fold enrichment (6-mer frequency, TF over GST control)"
same,binding signal,ETV1,"1.38 fold enrichment (6-mer frequency, TF over GST control)"
same,binding signal,ERF,"1.26 fold enrichment (6-mer frequency, TF over GST control)"
same,binding signal,ETV3L,"1.28 fold enrichment (6-mer frequency, TF over GST control)"
same,binding signal,ETS2,"1.29 fold enrichment (6-mer frequency, TF over GST control)"
same,binding signal,SPDEF,"1.18 fold enrichment (6-mer frequency, TF over GST control)"
same,binding signal,ETV7,"1.2 fold enrichment (6-mer frequency, TF over GST control)"
same,binding signal,ELF5,"1.29 fold enrichment (6-mer frequency, TF over GST control)"
same,binding signal,ETV3,"1.28 fold enrichment (6-mer frequency, TF over GST control)"
same,binding signal,ETV6,"1.24 fold enrichment (6-mer frequency, TF over GST control)"
